Molecules are shown by their SMILES. The panel holds about 83,000 compounds, 20% with a hit somewhere; the sample as a whole holds those more often.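 A percent growth of 40 corresponds to 60% growth inhibition; 0 means no net growth; -100 means all cells died. Active threshold: below 10.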 A number with no mark means an inactive call. Calls of active or inactive are those of the source.

This experiment relates to A549/ATCC NSCLC. Description: NCI-60 one-dose screen, 48 h (100 = growth as untreated, 0 = no growth, -100 = all killed). The following applies: 10 µM unless noted.
On to `OB1OCc2cc(/C=C/c3cccc(C(F)(F)F)c3)ccc21`, for which the growth was 1.8% (active).
Regarding `CNC(=O)c1[nH]cc(-c2ccc(OC)cc2)c1-c1cc(OC)c2c(c1OC)OCO2`, the growth was 99.1%.
Regarding `COc1ccc(-c2cc(-c3ccc(Cl)cc3)c(C#N)c(=O)n2Cc2ccc(C(=O)Nc3ccccc3N)cc2)cc1`, the growth was 109%.
For `CC1CCc2c(C(=O)Nc3ncc(Cc4cccc([N+](=O)[O-])c4)s3)csc2C1` (stereo not drawn) the value was 34.4%; for `N#Cc1nc(-c2ccc(Cl)cc2)oc1S(=O)(=O)N1CCN(c2ccc(F)cc2)CC1`, 98.6%; for `COc1c(B(O)O)cccc1-c1nc2c(F)cc3[nH]ncc3c2c2c1CCCC2`, 12.2%.
With `O=S(=O)(NCCNc1nccc(-c2c(-c3ccc(F)c(O)c3)nc3sccn23)n1)c1ccc(O)cc1`, the growth is 35.3%.
Next, `CCOC(=O)C(=O)C(C(=O)OCC)c1ccccc1` (stereo not drawn): 122%; `COc1ccc(C(=O)/C=C/c2c(C(F)(F)F)nc3ccccn23)cc1OC`: 43.1%; `CC(=O)O[C@H]1CC2CCC3C(CC[C@@]4(C)C3C[C@H]([N+]3(C)CCCCC3)[C@@H]4OC(C)=O)[C@@]2(C)C[C@@H]1N1CCCCC1` (stereo partly drawn): 101%.
Turning to `O=C1c2ccc3c4c5ccc(c24)C(=O)N1CCCOCCCCOCCCNCc1ccc(cc1)CNCCCOCCCCOCCCN(C3=O)C5=O`, the growth was -40.1% (active).
As to `CC(O)(c1ccccc1)C(c1ccccc1)C1CCCCN1` (stereo not drawn), the growth is 88.1%.
On to `CCCC/C=C/[C@@H]1C[C@H]1CCO`, for which the growth is 96.7%.

Values taken from PubChem BioAssay (NCI).
